Calls of active or inactive are those of the source. Entries that show only a call come without a potency. The call rests on the fitted dose curve; in most records, active means well fitted activation curve with a large enough effect in the repeat runs; inconclusive means weak or mixed curves; inactive means flat fitted curve, though single readings scatter.
assay: A CellTox Green Cytotoxicity Assay to monitor cytotoxicity in HEK293 cells - 0 hour (AID 1224869); details: CellTox Green fluorescence; series mostly up to 76.8 µM; further: nearly all actives have a fitted effect of over 50% in size
In short: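 Real-time, in one plate: 600 HEK293 cells/well with dead-cell DNA dye, pinned compound after 5 h, 37 C incubation over 40 h; viable cells give no appreciable fluorescence.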

Row | Compound | Potency
1 | Nc1ccc(O)cc1 | inactive
2 | CCc1cc(C(C)(C)C)c(O)c(C(C)(C)C)c1 | inactive
3 | CCN(CC)C(=S)SSC(=S)N(CC)CC | inactive
4 | Oc1ccc(Cl)cc1Cc1cc(Cl)ccc1O | inactive
5 | C/C=C/c1ccc(OCC)c(O)c1 | inactive
6 | CC1=C(C=O)C(C)(C)CC=C1 | inactive
7 | O=C1Nc2ccccc2C1(c1ccc(O)cc1)c1ccc(O)cc1 | inactive
8 | CCN(CC)CCOc1ccc(/C(=C(\Cl)c2ccccc2)c2ccccc2)cc1 | inactive
9 | C[N+]1([O-])CCOCC1 | inactive
10 | Cc1cc(C2(c3cc(C)c(O)cc3C)OS(=O)(=O)c3ccccc32)c(C)cc1O | inactive
11 | CC(C)(O)CCC(C)(C)O | inactive
12 | CC(=O)OCCOCCOCCOC(C)=O | inactive
13 | O=C(O[C@@H]1Cc2c(O)cc(O)cc2O[C@@H]1c1cc(O)c(O)c(O)c1)c1cc(O)c(O)c(O)c1 | inactive
14 | O=C(Cl)c1cccc(C(=O)Cl)c1 | inactive
15 | CCCOC(=O)c1cc(O)c(O)c(O)c1 | inactive
16 | C=C(C)C(=O)O | inactive
17 | Nc1cc(Cl)c(-c2cc(Cl)c(N)cc2Cl)cc1Cl | inactive
18 | CCn1c2ccccc2c2cc(N)ccc21 | inactive
19 | c1cc(C(c2ccc(OCC3CO3)cc2)C(c2ccc(OCC3CO3)cc2)c2ccc(OCC3CO3)cc2)ccc1OCC1CO1 (centres undefined) | inactive
20 | CCCCCCCCCCCCCC[P+](CCCC)(CCCC)CCCC | inactive
21 | CCCCC(CC)COC(=O)CC(C(=O)OCC(CC)CCCC)S(=O)(=O)O (centres undefined) | inactive
22 | CC1COc2c(N3CCN(C)CC3)c(F)cc3c(=O)c(C(=O)O)cn1c23 (centres undefined) | inactive
23 | CC(C)CCCCCCc1ccc(O)cc1 | inactive
24 | Cc1cccc(O)c1C | inactive

Source: PubChem BioAssay (Tox21)
